Bioassay records as filed in PubChem BioAssay.
Only a selection was taken, and hits are over-represented in it overall.
GIRK2 act – GIRK2 channel activators by thallium flux; P48051; HEK293 GIRK2/NPY4 cells, thallium flux fluorescence; activation (% efficacy), % for hits at 37.5 µM; 34,000 tested, under 10 active; AID 1259324;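 active = primary screen hit, no activity in plain HEK293 cells, and in GIRK2-only cells above 5% efficacy rising with concentration; inactive = the rest, including fluorescent compounds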;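 note: efficacy is normalized control-subtracted fluorescence 15 s after thallium addition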
Target sequence (P48051 whole entry, looked up): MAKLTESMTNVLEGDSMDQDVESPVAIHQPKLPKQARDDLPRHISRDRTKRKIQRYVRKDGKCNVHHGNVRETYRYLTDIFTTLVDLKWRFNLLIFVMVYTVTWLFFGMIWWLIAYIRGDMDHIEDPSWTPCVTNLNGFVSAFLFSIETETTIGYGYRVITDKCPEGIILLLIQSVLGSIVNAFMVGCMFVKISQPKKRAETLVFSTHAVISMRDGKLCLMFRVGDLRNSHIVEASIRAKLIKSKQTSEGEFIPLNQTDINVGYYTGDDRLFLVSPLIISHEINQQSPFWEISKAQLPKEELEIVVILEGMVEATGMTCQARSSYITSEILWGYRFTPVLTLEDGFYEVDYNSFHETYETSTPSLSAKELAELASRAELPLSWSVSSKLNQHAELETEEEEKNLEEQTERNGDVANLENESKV
AMPAR-TARP mod – GluA2-stargazin AMPA receptor complex modulation. O88602+P19491. HEK293 GluA2+stargazin, membrane potential dye (FDSS), glutamate EC50; hits were called plate by plate, in both directions. calls only at 30 µM. 3.5% of 40,000 active. AID 1259245;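 active = any of four per-well response measures lying three or more SD from its plate-wide compound average, in either direction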
An asterisk follows results filed as active; i = inactive; . = no result given; + = active, no number; ! = not active in a repeat.

SMILES	GIRK2 act	AMPAR-TARP mod
CC(C)c1nnc(C2CCN(S(=O)(=O)c3ccc4c(c3)CCCC4)CC2)o1	i	+
CC(=O)NCCc1nc2ccccc2n1CCCOc1cc(C)ccc1C(C)C	i	+
COc1cc(OC)cc(C(=O)Oc2c(S(=O)(=O)c3ccc(C)cc3)c(C)nn2C(C)(C)C)c1	.	+
CS(=O)(=O)N1CCC(CNC(=O)C2CCCCC2)CC1	i	+
COc1ccc2sc(N(CCN3CCOCC3)C(=O)CSc3ccc(C)cc3)nc2c1	i	i
O=C(NCc1ccccc1Cl)c1coc(NC(=O)c2ccco2)n1	i	i
COc1cn(CC(=O)Nc2ccc(C)cc2)c(CSc2nc(C)cs2)cc1=O	i	+
CC(C)(C)OC(=O)N1CCC(CO)CC1	i	i
O=C(NCc1nc2ccccc2n1CC(=O)N1CCCCC1)c1ccco1	i	.
CC1=NN(c2ccccc2)C(=O)C1C(=O)c1cccc(F)c1 (stereo not given)	i	+
COC(=O)c1ccccc1-n1c(=O)c2ccccc2c2ccccc2c1=O	.	i
O=C1c2sc3nnc(-c4ccccc4)c(=O)n3c2C(=O)N1c1ccccc1Cl	.	i
COc1ccc(S(=O)(=O)N2CCN(c3ccc(-c4cccs4)nn3)CC2)cc1OC	i	i
O=S(=O)(c1ccc(Oc2ccccc2Cl)cc1)N1CCCC1	.	+
CCc1ccccc1NCCn1c(C)cn2c3c(=O)n(C)c(=O)n(C)c3nc12	.	i
COc1cccc(N2CC(c3nc4ccccc4n3Cc3ccccc3)CC2=O)c1 (stereo not given)	.	i
CCOC(=O)c1c(NC(=O)c2ccnn2C)sc2c1CCCC2	i	.
CC(C)c1ccc(-n2nnc(C(=O)NC3CCCCC3)c2N)cc1	i	i
Cc1ccc(S(=O)(=O)N2CCN(c3ccc4nnc(C)n4n3)CC2)cc1C	i	+
O=C(NCCc1ccsc1)C1(c2ccc(Cl)cc2)CCCC1	i	+
Cc1ccccc1OCC(=O)N1CCC(c2cccs2)CC1	i	i
C#CCSc1ccnc2c1c(=O)n(C)c(=O)n2C	.	i
O=C(CSc1ccc(F)cc1)Nc1cc(-c2ccco2)nn1CCO	i	i
CC(C)(C)c1ccc(NC(=O)N2CC(=O)Nc3ccccc32)cc1	i	i
COc1cc(S(=O)(=O)Nc2cccc3cn[nH]c23)c(OC)cc1Cl	.	i
SMILES	GIRK2 act	AMPAR-TARP mod
COc1ccc(Br)c(C(=O)NCCc2ccsc2)c1	i	i
COc1ccc(NC(=O)CSC2=NC(C)(C)N=C2c2ccccc2)cc1OC	i	i
O=C(N1CCC(Cn2cccn2)CC1)C1(c2cccs2)CCCC1	i	i
O=C(c1cccs1)N(CCCn1ccnc1)c1nc2ccccc2s1	i	i
Cc1nnsc1C(=O)N1CCC(CNC(=O)Nc2cccc(Cl)c2)CC1	i	+
COC(=O)c1c(NC(=O)Cc2ccc(F)cc2)sc2c1CCN(C(C)C)C2	i	+
O=C(NC(=S)Nc1ccc(S(=O)(=O)NC2CCCCC2)cc1)c1cccs1	.	+
CC(=O)c1ccc(NC(=O)c2ccc(COc3ccc(Cl)cc3)o2)cc1	.	i
CCOc1ccc(NS(=O)(=O)c2cccc(Cl)c2)cc1	i	i
COc1ccc(/C=C2\SC(=S)N(c3cccc(C)c3C)C2=O)cc1OC	.	i
Cc1c(NS(=O)(=O)c2cccc(S(C)(=O)=O)c2)c(=O)n(-c2ccccc2)n1C	i	.
COc1ccc2nc(-c3ccc(C)c(NS(=O)(=O)c4cc(C)ccc4OC)c3)cn2n1	i	.
Cc1cc(N2CC(C)OC(C)C2)nc2ccccc12 (stereo not given)	.	+
O=S(=O)(NCCC(O)c1cccs1)c1cccc(C(F)(F)F)c1 (stereo not given)	i	i
Cc1cccc(Nc2ccc(N3CCN(C(=O)/C=C/c4ccco4)CC3)nn2)n1	i	i
O=C(c1ccc2c(c1)OCO2)N1CCN(C(=O)C2CC2c2cccs2)CC1 (stereo not given)	i	i
CCn1nc(C(=O)Nc2nc3c(C(C)C)cccc3s2)cc1C	i	.
COCCn1c(SCc2ccccc2)nnc1-c1cn(C)nc1OC	i	i
Cc1ccc(NC(=O)CCSc2ccccc2)cc1N1CCCCC1=O	i	+
CCOc1cccc2c1OC(c1ccccn1)N1N=C(c3cccc(O)c3)CC21 (stereo not given)	i	i
O=C(CSc1nc(-c2ccco2)cc(C(F)(F)F)n1)N1CCCCCC1	.	+
CN1CCN(C(=O)c2cc(I)ccc2NC(=O)c2cccnc2)CC1	.	i
Cc1ccc(NC(=O)N2CCC3(CC2)NC(=O)N(Cc2ccc(Cl)cc2)C3=O)cc1F	i	+
COc1ccc(NC(=O)C2CCCN(c3cnc4ccccc4n3)C2)cc1OC (stereo not given)	i	i
O=C(Cc1cc(-c2ccco2)on1)NC(c1ccccc1)c1ccccc1	i	i
SMILES	GIRK2 act	AMPAR-TARP mod
CCCCN1CC(c2nc3ccccc3n2Cc2c(F)cccc2Cl)CC1=O (stereo not given)	.	+
COc1cc([N+](=O)[O-])ccc1NC(=O)c1ccc(=O)n(Cc2ccc(Cl)cc2)c1	i	i
CCC(C(=O)N1CC(c2nc(-c3cccc(C(=O)NC)c3)no2)C1)c1ccccc1 (stereo not given)	i	.
Cc1cc(NC(=O)Cc2ccc(S(=O)(=O)C(C)C)cc2)sn1	i	.
Cc1ccc(-c2nnc(CN3CCC(Cc4ccccc4)CC3)o2)cc1	i	+!
O=C(Cc1ccc([N+](=O)[O-])cc1)N1CCN(c2ncnc3c2nnn3-c2ccc(Cl)cc2)CC1	.	i
COc1ccc(S(=O)(=O)Nc2ccc(N3CCCC3=O)cc2)cc1C	i	i
O=C(c1cccc(F)c1)N(CCCn1ccnc1)c1nc2c(F)cccc2s1	i	+
Cc1nc2nc(C)c(CC(=O)O)c(=O)n2[nH]1	i	i
O=C(Nc1ccc(SCCN2CCCCC2)nn1)C1CC1	i	i
O=C(CSCc1ccccc1)N1CCN(Cc2nnnn2-c2ccc(F)c(F)c2)CC1	i	+
COc1ccc(Cc2nc3ccccc3n2CC(=O)N2CCCCCC2)cc1OC	i	i
COc1ccc(C)cc1S(=O)(=O)Nc1ccc(C)c(N2CCCC2=O)c1	i	i
O=C(Cc1ccc(NC(=O)C23CC4CC(CC(C4)C2)C3)cc1)NC1CC1	i	i
CN(C)S(=O)(=O)c1ccc2c(c1)CCN2C(=O)c1ccc(S(=O)(=O)NC2CC2)cc1	.	i
Cc1nc2ccc(NC(=O)c3cccc(S(=O)(=O)C(C)C)c3)cc2s1	i	i
COc1ccc(S(=O)(=O)NCC2CCN(C3CCCC3)CC2)cc1OC	i	i
COc1ccc(-c2nnc(NC(=O)Cc3ccc(SC)cc3)o2)c(OC)c1	.	+
COc1cc(/C=C2\Oc3cc(OC(=O)c4ccccc4F)ccc3C2=O)cc(OC)c1OC	.	+
COc1ccc(NC(=O)Cn2nc(SC)c(S(=O)(=O)c3ccc(OC)cc3)c2N)cc1	.	i
